Experimental data as given in PubChem BioAssay AID686935 (National Center for Advancing Translational Sciences (NCATS), 2013).
Results filed as inconclusive are left out. Active and inactive are the calls of the source. The call rests on the fitted dose curve; in most records, active means well fitted curve in the direction sought with a large enough effect; inconclusive means small, poorly fitted or top-dose-only effect, or another doubt; inactive means no such curve, though single readings can be large or run the other way.

Assay: qHTS Assay for Lipid Storage Modulators: CytotoxicityAssay against Probe and Analogs
Conditions: 3T3-L1 adipocytes cytotoxicity, imaging cell count; series mostly up to 20 µM
Excerpt: Storing lipids as a reservoir for energy or the anabolism of elementary metabolites is a common feature of probably all cells and is conserved from bacteria to humans. The universal cellular lipid storage organelle is the so-called lipid storage droplet (LD). Although ubiquitous, LDs share a simple structure composed of a hydrophobic core that harbors the storage lipids, which is shielded by a droplet-specific phospholipid monolayer to which proteins are attached. The current model of LD biogenesis involves an incorporation of the lipid core into the membrane leaflets of the endoplasmic reticulum (ER) followed by a subsequent budding-like maturation of a LD, which ultimately pinches off. Once released, LD volume can increase by localized lipogenesis or fusion of existing droplets. Storage lipids are re-mobilized enzymatically by lipase activity. Lipase regulation in the adipocyte is heavily studied and involves multiple components including catecholamine signaling, the LD-associated proteins Perilipin and comparative gene identification-58 (CGI-58) and at least two lipases named hormone sensitive lipase (HSL) and adipocyte triglyceride lipase (ATGL). LD regulation outside of the adipocyte is poorly understood and only few components are known. However, there is an urgent need to learn more about ectopic fat depots as mislocalized storage of lipids, for example in the liver or muscle, is an eminent health problem associated with insulin resistance or the metabolic syndrome. We developed a laser-scanning cytometer assay to enable 1,536-well screening and combined the results of the small molecules screen with an RNAi database based on lipid storage. In this assay we tested analogs of the probe in a cytotoxicity assay. NIH Molecular Libraries Probe Production Centers Network [MLPCN] NIH Chemical Genomics Center [NCGC] MLPCN Grant: MH085686 Assay Submitter (PI): Mathias Beller, Max-Planck-Institut fur Biophysikalische Chemie
3T3-L1 cells were obtained from ATCC (CL-173). Pre-adipocyte medium (PM-1),differentiation medium (DM-2) and after adipocyte medium (AM-1) were purchased from Zen-Bio (# PM-1-L1, DM-2-L1, AM-1-L1). […] of PM-1containing 3,000 cells was dispensed into each well of a 96-well plate (Corning, #3340), and the assay plates were incubated at 37 °C, 95% humidity and 5% CO2 for 3-5 days. The differentiation of pre-adipocyte to adipocyte was induced by removing the pre-adipocyte medium and replacing with […] of differentiation medium. […] of compounds at different concentrations dissolved in differentiation medium were added to the assay plates, along with medium exchange for differentiation to test their effects on adipocyte differentiation. The final DMSO concentration was 0.5%. Triacsin C (Sigma-Aldrich T-4540), an inhibitor of long-chain fatty acyl CoA synthetase that blocks synthesis of triglycerides, was used as a positive control for lipid under-storage. After 3 days, differentiation medium was replaced with 200ul of adipocyte maintenance medium and assay plates were incubated for 4 days. Cells were then fixed using4% of paraformaldehyde in PBS for 30 minutes at room temperature, washed 3 times with PBS buffer. Finally, the cells were stained using […] of PBS containing BODIPY lipid dye 493/530 (1:2000 -, Life Technologies, # D-3922), Hoechst 33342 (1:1000, Life Technologies, #H3570) and CellMask deep red dye (1:10,000 , Life Technologies, #H32721). Images were acquired using InCell 2000 (GE), number of cells, number of lipids, size of lipids and cells were analysis using GE Investigator software.

Structure (SMILES) | outcome
CCOc1ccc(CCNC(=O)c2cc3cccnc3n2Cc2cccc(C)n2)cc1OCC | inactive
CCOc1ccc(CCNC(=O)c2cc3ccccc3n2Cc2ccccn2)cc1OCC | inactive
CCOc1ccc(CCNC(=O)c2cc3sccc3n2CCN(C)C)cc1OCC | inactive
CCOC(=O)C1CCN(C(=O)C2(NC(=O)Nc3ccccc3Cl)CCCC2)CC1 | inactive
CCOc1ccc(CCNC(=O)c2cc3ccccc3n2Cc2cccc(C)n2)cc1OCC | inactive
CCOc1ccc(CCNC(=O)c2cc3ncccc3n2Cc2cccc(C)n2)cc1OCC | inactive
CCOc1ccc(CCNC(=O)c2cc3sccc3n2Cc2ccc(F)cc2F)cc1OCC | inactive
CCOc1ccc(CCNC(=O)c2cc3ccccc3n2CCN2CCOCC2)cc1OCC | inactive
